Where a name gives a salt, the structure may show the parent alone.
These compounds were tested on Saccharomyces cerevisiae BY4741 SeMeCo community (assay: z-score of subpopulation abundance vs DMSO median, subpopulation auxotrophic for LUM; higher = larger share of this subpopulation than in DMSO controls). Conditions: 10 µM; 24 h; SM minimal medium; subpopulation (auxotrophy): LUM.
Method: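 Fluorescent four-plasmid SeMeCo (self-establishing metabolically cooperating S. cerevisiae BY4741 community; plasmids pH-mRuby2, pL-mWasabi, pU-eCFP, pM-TagRFP657) was grown 24 h in minimal SM medium with each Selleck FDA-approved drug at 10 µM in 384-well plates. Cells were fixed and imaged by high-content confocal microscopy. For each auxotrophic subpopulation (and the prototroph), a z-score gives the deviation from the DMSO vehicle-control population median.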

| Compound | z-score of subpopulation abundance |
| --- | --- |
| CN[C@@H]1[C@@H](O)[C@@H](O[C@@H]2[C@@H](O)[C@H](O[C@H]3O[C@H]([C@@H](C)O)[C@@H](O)[C@H](O)[C@H]3N)[C@@H](N)C[C@H]2N)OC[C@]1(C)O [Geneticin (G418 Sulfate)] | -0.36 |
| CCC1=C[C@H]2CN3CCc4c([nH]c5ccccc45)[C@](C(=O)OC)(C2)[C@H]13 [Catharanthine] | -0.3 |
| CCCN1C[C@H](CSC)C[C@@H]2c3cccc4[nH]cc(c34)C[C@H]21 [Pergolide Mesylate] | -0.65 |
| C[C@@H]1CC[C@H]2[C@@H](C)C(=O)O[C@@H]3O[C@@]4(C)CC[C@@H]1[C@]32OO4 [Artemisinin] | -0.97 |
| O=c1[nH]c2ccccc2n1CCCN1CCC(n2c(=O)[nH]c3cc(Cl)ccc32)CC1 [Domperidone] | -0.33 |
| C[C@@H]1O[C@@H](O[C@H]2C[C@@H](O)[C@]3(CO)[C@H]4[C@H](O)C[C@]5(C)[C@@H](C6=CC(=O)OC6)CC[C@]5(O)[C@@H]4CC[C@]3(O)C2)[C@H](O)[C@H](O)[C@H]1O [Ouabain] | -0.83 |
| CN1[C@@H]2CC[C@H]1C[C@@H](OC(=O)C(CO)c1ccccc1)C2 (some centres undefined) [Atropine sulfate monohydrate] | 0.28 |
| CN1[C@@H]2C[C@@H](OC(=O)[C@H](CO)c3ccccc3)C[C@H]1[C@@H]1O[C@@H]12 [Scopolamine HBr] | -0.9 |
| CN1c2ccccc2C(NCCCCCCC(=O)O)c2ccc(Cl)cc2S1(=O)=O (centres undefined) [Tianeptine sodium] | 0.15 |
| COc1cc2c(cc1OC)C1CC(=O)C(CC(C)C)CN1CC2 (centres undefined) [Tetrabenazine (Xenazine)] | 0.67 |
| C=CC[C@]1(O)CC[C@H]2[C@@H]3CCC4=CC(=O)CCC4=C3C=C[C@@]21C [Altrenogest] | -0.14 |
| C[N+](C)(C)CCCCCCCCCC[N+](C)(C)C [Decamethonium Bromide] | 0.08 |
| Cc1cc(C(C#N)c2ccc(Cl)cc2)c(Cl)cc1NC(=O)c1cc(I)cc(I)c1O (centres undefined) [Closantel] | 0.43 |
| CCN(C)C(=O)Oc1cccc([C@H](C)N(C)C)c1 [Rivastigmine Tartrate] | -0.01 |
| CCN(C)C(=O)Oc1cccc([C@H](C)N(C)C)c1 [Rivastigmine] | -0.27 |
| CCOC(=O)Nc1ccc(NCc2ccc(F)cc2)cc1N [Retigabine] | -0.25 |
| CC[N+](C)(CC)CCOC(=O)C(O)(c1ccccc1)c1ccccc1 [Methylbenactyzine Bromide] | -1.06 |

| Compound | z-score of subpopulation abundance |
| --- | --- |
| CN(C)[C@@H]1C(=O)C(C(N)=O)=C(O)[C@@]2(O)C(=O)C3=C(O)c4c(O)ccc(Cl)c4[C@@](C)(O)[C@H]3C[C@@H]12 [Chlortetracycline HCl] | -0.67 |
| Cn1cc(C2=C(c3cn(C4CCN(Cc5ccccn5)CC4)c4ccccc34)C(=O)NC2=O)c2ccccc21 | -0.2 |
| Cc1cc(O)ccc1Cl [Chlorocresol] | -0.61 |
| O=[N+]([O-])C(Br)(CO)CO [Bronopol] | -0.07 |
| COc1ccc2[nH]cc(CCN)c2c1 [5-Methoxytryptamine] | 0.78 |
| CC(=O)O[C@H]1C[C@@H]2CC[C@@H]3[C@H](CC[C@@]4(C)[C@H]3C[C@H]([N+]3(C)CCCCC3)[C@@H]4OC(C)=O)[C@@]2(C)C[C@@H]1[N+]1(C)CCCCC1 [Pancuronium dibromide] | -0.96 |
| CN(C)[C@@H]1C(=O)C(C(N)=O)=C(O)[C@@]2(O)C(=O)C3=C(O)c4c(O)cccc4[C@@](C)(O)[C@H]3C[C@@H]12 [Tetracycline HCl] | -0.52 |
| CN(C)C(=O)Oc1ccc[n+](C)c1 [Pyridostigmine Bromide] | -0.35 |
| O=c1cccc2n1C[C@@H]1CNC[C@H]2C1 [Cytisine] | -0.47 |
| COc1ccc(C(CN(C)C)C2(O)CCCCC2)cc1 (centres undefined) [Venlafaxine] | 0 |
| CN(C)C(=O)Oc1cccc([N+](C)(C)C)c1 [Neostigmine Bromide] | 0.02 |
| CC(NC(C)(C)C)C(=O)c1cccc(Cl)c1 (centres undefined) [Amfebutamone (Bupropion) HCl] | -0.86 |
| O=C(O[C@H]1C[C@H]2CC[C@@H](C1)[N+]21CCCC1)C(O)(c1ccccc1)c1ccccc1 [Trospium chloride] | -0.13 |
| COc1ccc(C=O)cc1 [p-Anisaldehyde] | -0.69 |
| CN[C@@H]1[C@@H](O)[C@@H](O[C@@H]2[C@@H](O)[C@H](O[C@H]3O[C@H](CN)CC[C@H]3N)[C@@H](N)C[C@H]2N)OC[C@]1(C)O.CN[C@@H]1[C@@H](O)[C@@H](O[C@@H]2[C@@H](O)[C@H](O[C@H]3O[C@H]([C@@H](C)N)CC[C@H]3N)[C@@H](N)C[C@H]2N)OC[C@]1(C)O.CN[C@@H]1[C@@H](O)[C@@H](O[C@@H]2[C@@H](O)[C@H](O[C@H]3O[C@H]([C@@H](C)NC)CC[C@H]3N)[C@@H](N)C[C@H]2N)OC[C@]1(C)O [Gentamicin Sulfate] | -0.47 |
| CN1[C@@H]2CC[C@H]1C[C@@H](OC(=O)[C@H](CO)c1ccccc1)C2 [Hyoscyamine] | -0.43 |
| CC[C@H]1CN2CC[C@]3(C(=O)Nc4ccccc43)[C@@H]2C[C@@H]1/C(=C\OC)C(=O)OC [Rhynchophylline] | -0.36 |
